Values joined by “and” are separate entries in the source; they are usually repeats but may differ in a detail not shown here. Identical values can stand only once. Records with an inconclusive call do not appear. Active and inactive are the calls of the source. Unless noted, calls come from the whole dose curve; as a rule, active = well fitted curve in the direction sought with a large enough effect; inconclusive = small, poorly fitted or top-dose-only effect, or another doubt; inactive = no such curve, though single readings can be large; an effect the other way counts as inactive or inconclusive.
Assays:
[1] = qHTS assay for small molecule disruptors of the mitochondrial membrane potential - 1 hr assay (AID 651754; calls by dose curve; note: % is set by controls: 0 for no effect and ±100 for the full control effect; nearly all actives have a fitted effect of over 35% in size)
Method in brief: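 Read-out: dye fluorescence at 490 nm ex/535 nm em (monomers) and 540 nm ex/590 nm em (aggregates) in HepG2 cells. Compound exposure 1 hr at 37C, followed by 30 min dye loading.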

[2] = qHTS assay for small molecule disruptors of the mitochondrial membrane potential - 5 hr assay (AID 651755; calls by dose curve; note: % is set by controls: 0 for no effect and ±100 for the full control effect; nearly all actives have a fitted effect of over 40% in size)
Method in brief: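 Membrane-potential dye readout: red aggregate (540 ex/590 em) versus green monomer (490 ex/535 em) fluorescence after 30 min dye loading, following 5 hr compound exposure at 37C of overnight-plated HepG2 cells.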

[3] = molecular target: Tumor necrosis factor (Homo sapiens) (UniProt P01375); test: qHTS assay to identify small molecules that stimulate Tumor Necrosis Factor-alpha (TNF-alpha) secretion (AID 651757; active = well fitted curve in the direction sought with a large enough effect in the signal ratio; the % refers to the signal ratio; note: 0% is about no effect)
Method in brief: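 THP-1 cells, 3000/well; compound 17 hrs, 37 C; add cryptate/XL665 anti-TNF-alpha antibody pair; 3 hr RT; TR-FRET (HTRF) read of secreted TNF-alpha. Quantitative HTS format.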

[4] = qHTS assay for environmental chemicals that activate the Aryl hydrocarbon Receptor (AhR) signaling pathway (AID 651777); conditions: 1A2-DRE human hepatoma cells, luciferase, 24 h; activation: stronger effect = higher value; note: % of control where 0% means no effect; nearly all actives have a fitted effect of over 15% in size
Method in brief: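 Measured luciferase activity, read 30 min after One-Glo addition at room temperature, from human hepatoma cells bearing a dioxin response element–CYP1A2 promoter reporter and exposed to compound for 24 hr at 37 C.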

[5] = molecular target: Peroxisome proliferator-activated receptor alpha (Homo sapiens) (UniProt Q07869); test: qHTS assay for small molecule agonists of the peroxisome proliferator-activated receptor alpha (PPARalpha) signaling pathway (AID 651778); conditions: PathHunter PPARalpha complementation, chemiluminescence, 6 h; stronger effect = higher value; note: % of control where 0% means no effect
Method in brief: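 Chemiluminescence from complemented enzyme reported PPARalpha activation in cells after 6 hr of compound treatment at 37 C. The detection reagent was incubated for 60 min at room temperature, and compounds were scored as agonists.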

[6] = molecular target: Nuclear receptor ROR-gamma (Homo sapiens) (UniProt P51449); test: qHTS assay for small molecule antagonists of the retinoid-related orphan receptor gamma (ROR-gamma) signaling pathway (AID 651802);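 note: CHO cells with doxycycline-induced ROR-gamma expression; luciferase reporter luminescence driven by ROR response element; series mostly up to about 92 µM; % is set by controls: 0 for no effect and ±100 for the full control effect; nearly all actives have a fitted effect of over 60% in size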
Method in brief: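 Luciferase read-out: ONE-Glo luminescence after 30 min at room temperature, following 16hr doxycycline induction at 37C, 5% CO2 of CHO cells with TET-inducible ROR and RORE-LUC reporter; decreased luminescence = reduced reporter activity.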

[7] = qHTS assay for small molecule agonists of the antioxidant response element (ARE) signaling pathway measured by Nrf2-dependant transcriptional activity (AID 720636; active = well fitted curve in the direction sought with a large enough effect in the repeat runs; an effect the other way counts as inactive or inconclusive;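 note: HepG2 cells with an ARE-driven luciferase reporter; % of control where 0% means no effect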)
Method in brief: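 In HepG2 cells engineered with an Nrf2-responsive luciferase gene, ARE induction was quantified as luminescence after 16 hr compound treatment at 37 C.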

[8] = qHTS assay for small molecule antagonists of the retinoid-related orphan receptor gamma (ROR-gamma) signaling pathway - cell viability counter screen (AID 720652; active = well fitted curve in the direction sought with a large enough effect in the repeat runs; an effect the other way counts as inactive or inconclusive;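 note: CHO reporter cells with doxycycline-induced ROR-gamma expression; series mostly up to about 92 µM; compound exposure lasted 16 hr before ATP read; % is set by controls: 0 for no effect and ±100 for the full control effect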)
Method in brief: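 CHO RORE-LUC/TET-ROR line, 1,000 cells/well, 37 C 5% CO2 5 hr; cpd or DMSO + doxycycline induction, 16 hr. CellTiter-Glo, 30 min RT, luminescence = ATP content.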

[9] = qHTS assay for small molecule agonists of the antioxidant response element (ARE) signaling pathway measured by Nrf2-dependant transcriptional activity - cell viability counter screen (AID 720653; active = well fitted curve in the direction sought with a large enough effect in the repeat runs; an effect the other way counts as inactive or inconclusive; note: % is set by controls: 0 for no effect and ±100 for the full control effect); conditions: ARE-bla HepG2 viability, CellTiter-Glo ATP luminescence, 16 h; stronger effect = lower value
Method in brief: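 Cytotoxicity counter screen: intracellular ATP quantified by CellTiter-Glo luminescence in the same ARE-bla HepG2 plates, after 16 h compound exposure and a 2 h beta-lactamase substrate step.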

[10] = qHTS assay for cell viability of HEK293 cells (AID 743288); conditions: ATP luminescence (CellTiter-Glo), 18 h, stronger effect = lower value; note: % is set by controls: 0 for no effect and ±100 for the full control effect; nearly all actives have a fitted effect of over 50% in size
Method in brief: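 After 18 h compound exposure at 37 C, parental HEK293 cells (2,000/well) are lysed with CellTiter-Glo and luminescence is read following 30 min at room temperature.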

[11] = qHTS assay for cell viability of the p53RE-bla HCT-116 cell line (AID 743292); note: % is set by controls: 0 for no effect and ±100 for the full control effect; nearly all actives have a fitted effect of over 55% in size
Method in brief: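 Intracellular ATP of p53RE-bla HCT-116 cells measured by luciferase luminescence following 16 h compound incubation at 37 C; DMSO-only wells served as vehicle controls.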

[12] = molecular target: Nuclear receptor subfamily 1 group I member 2 (Rattus norvegicus) (UniProt Q9R1A7); test: qHTS assay for small molecule activators of the rat pregnane X receptor (rPXR) signaling pathway (AID 651751; call rule not given here; note: 0% is about no effect); conditions: rPXR reporter cells, luciferase (One-Glo), 24 h
[13] = qHTS assay for small molecule activators of the human pregnane X receptor (PXR) signaling pathway (AID 720659; call rule not given here; note: 0% is about no effect)

Chain of Nuclear receptor ROR-gamma (Homo sapiens) (P51449 whole entry, looked up): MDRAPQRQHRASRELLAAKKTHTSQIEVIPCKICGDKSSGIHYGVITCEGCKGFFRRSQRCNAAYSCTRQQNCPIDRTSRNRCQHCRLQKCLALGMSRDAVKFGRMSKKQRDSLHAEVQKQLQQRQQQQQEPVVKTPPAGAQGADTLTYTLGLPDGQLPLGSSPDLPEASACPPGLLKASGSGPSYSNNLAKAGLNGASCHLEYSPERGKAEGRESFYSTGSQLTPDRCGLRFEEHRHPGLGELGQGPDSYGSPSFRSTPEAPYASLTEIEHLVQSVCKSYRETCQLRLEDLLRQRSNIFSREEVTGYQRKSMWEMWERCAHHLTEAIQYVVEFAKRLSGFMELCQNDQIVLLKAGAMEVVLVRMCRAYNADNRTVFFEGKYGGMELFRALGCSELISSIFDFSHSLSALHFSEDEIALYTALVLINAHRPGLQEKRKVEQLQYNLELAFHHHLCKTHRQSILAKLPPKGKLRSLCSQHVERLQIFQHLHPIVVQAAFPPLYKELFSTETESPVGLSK
Chain of Nuclear receptor subfamily 1 group I member 2 (Rattus norvegicus) (Q9R1A7 whole entry, looked up): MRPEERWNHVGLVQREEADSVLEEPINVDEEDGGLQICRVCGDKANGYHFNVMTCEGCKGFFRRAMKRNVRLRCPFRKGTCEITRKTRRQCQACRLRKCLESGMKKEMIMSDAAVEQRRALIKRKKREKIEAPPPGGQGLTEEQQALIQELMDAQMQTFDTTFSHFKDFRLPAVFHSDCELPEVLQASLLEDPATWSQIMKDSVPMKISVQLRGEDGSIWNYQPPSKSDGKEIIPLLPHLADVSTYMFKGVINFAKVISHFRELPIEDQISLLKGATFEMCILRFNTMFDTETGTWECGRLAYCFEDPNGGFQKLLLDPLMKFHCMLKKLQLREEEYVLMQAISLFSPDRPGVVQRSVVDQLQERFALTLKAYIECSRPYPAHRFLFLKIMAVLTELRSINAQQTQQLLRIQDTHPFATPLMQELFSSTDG
Chain of Tumor necrosis factor (Homo sapiens) (P01375 whole entry, looked up): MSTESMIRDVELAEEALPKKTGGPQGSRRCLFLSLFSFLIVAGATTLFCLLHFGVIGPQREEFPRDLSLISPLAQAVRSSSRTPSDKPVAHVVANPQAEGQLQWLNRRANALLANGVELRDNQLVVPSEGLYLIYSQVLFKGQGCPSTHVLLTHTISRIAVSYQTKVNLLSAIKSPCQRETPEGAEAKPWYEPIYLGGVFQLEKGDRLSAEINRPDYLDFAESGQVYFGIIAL
Chain of Peroxisome proliferator-activated receptor alpha (Homo sapiens) (Q07869 whole entry, looked up): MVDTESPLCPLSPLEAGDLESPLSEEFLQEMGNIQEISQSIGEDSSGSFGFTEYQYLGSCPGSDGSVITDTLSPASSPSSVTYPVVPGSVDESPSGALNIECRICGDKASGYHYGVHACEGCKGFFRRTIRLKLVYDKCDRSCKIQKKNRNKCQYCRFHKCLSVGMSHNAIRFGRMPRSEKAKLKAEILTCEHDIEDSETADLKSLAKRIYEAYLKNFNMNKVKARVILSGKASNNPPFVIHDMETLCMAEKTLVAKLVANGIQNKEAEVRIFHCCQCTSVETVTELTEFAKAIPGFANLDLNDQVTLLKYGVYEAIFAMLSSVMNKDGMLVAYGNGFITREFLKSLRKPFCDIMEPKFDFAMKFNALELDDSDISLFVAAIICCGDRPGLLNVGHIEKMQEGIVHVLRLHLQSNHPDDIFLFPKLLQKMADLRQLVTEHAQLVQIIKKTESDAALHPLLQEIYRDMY

CCOCCOCC
inactive: Potency [1] | Potency [2] | Potency [3] | activation [4] 1.1% | max response [5] -2.27% | Potency [6] | outcome [7] | Potency [8] | max response [9] 5.13% | max response [10] 0.474% | Potency [11] | max response [12] -2.52% | outcome [13]

C=C(C)C(=O)OCC(C)C
inactive: Potency [1] | Potency [2] | Potency [3] | activation [4] -0.68% | max response [5] -4.6% | Potency [6] | outcome [7] | Potency [8] | max response [9] -3.35% | max response [10] 2.75% | Potency [11] | max response [12] 5.41% | outcome [13]

Cc1ccc(Br)cc1
inactive: Potency [1] | Potency [2] | Potency [3] | activation [4] 0.745% | max response [5] -0.752% | Potency [6] | outcome [7] | Potency [8] | max response [9] -9.09% | max response [10] -7.93% | Potency [11] | max response [12] 10.2% | outcome [13]

CCC=O
inactive: Potency [1] | Potency [2] | Potency [3] | activation [4] -0.0092% | max response [5] -0.926% | Potency [6] | outcome [7] | Potency [8] | max response [9] -3.76% | max response [10] 1.05% | Potency [11] | max response [12] 1.07% | outcome [13]

O=[N+]([O-])c1ccc(Cl)cc1Cl
inactive: Potency [1] | Potency [2] | Potency [3] | activation [4] -1.71% | max response [5] -1.04% | Potency [6] | outcome [7] | Potency [8] | max response [9] -19.5% | max response [10] 0.0931% | Potency [11] | max response [12] -0.131% | outcome [13]

CCCCCO
inactive: Potency [1] | Potency [2] | Potency [3] | activation [4] 0.0119% | max response [5] -2.11% | Potency [6] | outcome [7] | Potency [8] | max response [9] 3.66% | max response [10] 0.87% | Potency [11] | max response [12] -1.89% | outcome [13]

Cc1ccc(C(=O)O)cc1
inactive: Potency [1] | Potency [2] | Potency [3] | activation [4] -0.0785% | max response [5] 2.54% | Potency [6] | outcome [7] | Potency [8] | max response [9] 8.21% | max response [10] -10.4% | Potency [11] | max response [12] 3.84% | outcome [13]

CC(=O)c1cc(C)oc1C
inactive: Potency [1] | Potency [2] | Potency [3] | activation [4] 0.74% | max response [5] -8.47% | Potency [6] | outcome [7] | max response [9] 1.5% | max response [10] -13.5% | Potency [11] | max response [12] 1.56% | outcome [13]

CCCCC(CC)CO (stereo unspecified)
inactive: Potency [1] | Potency [2] | Potency [3] | activation [4] -0.248% | max response [5] -2.86% | Potency [6] | outcome [7] | Potency [8] | max response [9] 7.9% | max response [10] -2.63% | Potency [11] | max response [12] -2.06% | outcome [13]

CCN(C(=O)N(CC)c1ccccc1)c1ccccc1
inactive: Potency [1] | Potency [2] | Potency [3] | activation [4] -1.64% | max response [5] -4.39% | Potency [6] | outcome [7] | Potency [8] | max response [9] -10.4% | max response [10] -19.1% | Potency [11] | max response [12] -2.68%

CCOCCO
inactive: Potency [1] | Potency [2] | Potency [3] | activation [4] -0.327% | max response [5] -5.75% | Potency [6] | outcome [7] | Potency [8] | max response [9] 10.2% | max response [10] -0.409% | Potency [11] | max response [12] -4.11% | outcome [13]

CCCCCCCN
inactive: Potency [1] | Potency [2] | Potency [3] | activation [4] -0.576% | max response [5] -4.9% | Potency [6] | outcome [7] | Potency [8] | max response [9] -1.43% | max response [10] 9.44% | Potency [11] | max response [12] -0.183% | outcome [13]

CC(C)Cc1nccs1
inactive: Potency [1] | Potency [2] | Potency [3] | activation [4] 1% | max response [5] -1.04% | Potency [6] | outcome [7] | Potency [8] | max response [9] 25.9% | max response [10] -11.2% | Potency [11] | max response [12] 7.57% | outcome [13]

NC=O
inactive: Potency [1] | Potency [2] | Potency [3] | activation [4] 1.58% | max response [5] -1.01% | Potency [6] | outcome [7] | Potency [8] | max response [9] 6.13% | max response [10] -0.0358% | Potency [11] | max response [12] -1.14% | outcome [13]

C=C(C)C(=O)OCC(C)O (stereo unspecified)
inactive: Potency [1] | Potency [2] | Potency [3] | activation [4] 0.365% | max response [5] -1.16% | Potency [6] | outcome [7] | Potency [8] | max response [9] 7.34% | max response [10] -4.55% | Potency [11] | max response [12] -4.2% | outcome [13]

NC(=S)NNC(N)=S
inactive: Potency [1] | Potency [2] | Potency [3] | activation [4] 0.955% and 1.28% | max response [5] 0.409% and -1.13% | Potency [6] | outcome [7] | Potency [8] | max response [9] 1.26% and -5.12% | max response [10] -2.43% and -16.6% | Potency [11] | max response [12] -3.78% and 5.23% | outcome [13]

CCc1ccccc1O
inactive: Potency [1] | Potency [2] | Potency [3] | activation [4] -0.147% | max response [5] -2.08% | Potency [6] | outcome [7] | Potency [8] | max response [9] 4.85% | max response [10] -0.782% | Potency [11] | max response [12] -3.4% | outcome [13]

O=C1CCCCC1
inactive: Potency [1] | Potency [2] | Potency [3] | activation [4] -0.681% | max response [5] -2.26% | Potency [6] | outcome [7] | Potency [8] | max response [9] 5.45% | max response [10] -3.35% | Potency [11] | max response [12] 2.79% | outcome [13]

CC=C(Cl)Cl
inactive: Potency [1] | Potency [2] | Potency [3] | activation [4] -0.394% | max response [5] -5.05% | Potency [6] | outcome [7] | Potency [8] | max response [9] -6.27% | max response [10] 5.81% | Potency [11] | max response [12] -4.19% | outcome [13]

C1CCCC1
inactive: Potency [1] | Potency [2] | Potency [3] | activation [4] 0.0008% | max response [5] 5.92% | Potency [6] | outcome [7] | Potency [8] | max response [9] -4.11% | max response [10] 0.668% | Potency [11] | max response [12] -1.32% | outcome [13]

C(=C/c1ccccc1)/c1ccccc1
inactive: Potency [1] | Potency [2] | Potency [3] | activation [4] 1.55% | max response [5] 5.49% | Potency [6] | outcome [7] | Potency [8] | max response [9] 5.32% | max response [10] -10.3% | Potency [11] | max response [12] 0.267% | outcome [13]

NCCCCCCN
inactive: Potency [1] | Potency [2] | Potency [3] | activation [4] 0.0666% | max response [5] -4.8% | Potency [6] | outcome [7] | Potency [8] | max response [9] -0.206% | max response [10] 10.3% | Potency [11] | max response [12] 2.77% | outcome [13]

O=[N+]([O-])c1ccc(CCO)cc1
inactive: Potency [1] | Potency [2] | Potency [3] | activation [4] 0.416% | max response [5] -1.57% | Potency [6] | outcome [7] | Potency [8] | max response [9] -24.2% | max response [10] -6.69% | Potency [11] | max response [12] 0.179% | outcome [13]

CC(C=O)Cc1ccc(C(C)(C)C)cc1 (stereo unspecified)
inactive: Potency [1] | Potency [2] | Potency [3] | activation [4] 0.301% and -1.84% | max response [5] -2% and -1.24% | outcome [7] | Potency [8] | max response [9] -4.71% and -17.8% | max response [10] 9% and 0.62% | Potency [11] | max response [12] 2.84% and 3.47% | outcome [13]

CCOC(=O)C(C)C(C)=O (stereo unspecified)
inactive: Potency [1] | Potency [2] | Potency [3] | activation [4] 0.277% | max response [5] -3.29% | outcome [7] | Potency [8] | max response [9] -7.43% | max response [10] 2.57% | Potency [11] | max response [12] 4.21% | outcome [13]
